The record followed here is PubChem BioAssay (NCI).

Experiment [1] is described as follows: NCI Yeast Anticancer Drug Screen. Data for the rad50 strain (AID 155).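 Note: 0% = growth of vehicle-only cultures of the same strain.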 Particulars: S. cerevisiae rad50 strain growth inhibition; at 50.0 µM; hits give high values. In outline:
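Yeast carrying a defined DNA repair defect were exposed to test compounds, and growth was compared with vehicle-treated controls to give percent inhibition.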

A short description of experiment [2]: NCI Yeast Anticancer Drug Screen. Data for the mec2-1 strain (AID 157). The conditions noted are these: S. cerevisiae mec2-1 strain, at 50.0 µM, hits give high values. In outline:
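Yeast mec2-1 mutant treated with compound. Readout: growth inhibition vs vehicle controls.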

Experiment [3] can be described thus: NCI Yeast Anticancer Drug Screen. Data for the sgs1 mgt1 strain (AID 161).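 Note: 0% = growth of cultures given vehicle only.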 Particulars: S. cerevisiae sgs1 mgt1 strain, at 50.0 µM, hits give high values. In outline: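 Genetically altered yeast, compound exposure, growth inhibition relative to vehicle.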
Experiment [4] in a line: NCI Yeast Anticancer Drug Screen. Data for the cln2 rad14 strain (AID 165).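 Note: 0% = growth equal to vehicle treated cultures.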 Particulars: S. cerevisiae cln2 rad14 strain, at 50.0 µM, hits give high values. The essentials: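 cln2 rad14 yeast strain; compound exposure; growth inhibition read vs vehicle controls.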
A short description of experiment [5]: NCI Yeast Anticancer Drug Screen. Data for the bub3 strain (AID 167). The conditions noted are these: S. cerevisiae bub3 mutant strain, at 50.0 µM, hits give high values. In outline: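 Compounds were applied to a genetically altered yeast strain carrying a cell-cycle control defect. Growth inhibition was scored against vehicle-treated controls.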
A short description of experiment [6]: NCI Yeast Anticancer Drug Screen. Data for the mlh1 rad18 strain (AID 175). The conditions noted are these: S. cerevisiae mlh1 rad18 strain growth inhibition; at 50.0 µM; hits give high values. In outline:
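Yeast w/ defined DNA-repair lesions; compound exposure; growth vs vehicle controls → % inhibition.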

This is part of a sample that, as a whole, favours compounds with a hit. Of some 79,000 tested, about 15% had one in any assay. Unmarked numbers belong to inactive results. The source made the active and inactive calls. Cut-off read from the data, not from the text of the source: active = growth inhibition above about 70%; inactive = the rest.

Turning to `CCOc1ccc(NC(=O)C2=C(C)NC(C)=C(C(=O)Nc3ccc(OCC)cc3)C2c2ccc(O)c(OC)c2)cc1`, the growth inhibition was -17.4% in experiment [1]; 3% in experiment [2]; -14.8% in experiment [3]; -16.4% in experiment [4]; 16% in experiment [5]; -8.1% in experiment [6].
As to `CCOC(=O)NCC(C)(C)C`, the growth inhibition in experiment [1] is -2.4%; in experiment [2], 10.9%; in experiment [3], 6.5%; in experiment [4], -0.65%; in experiment [5], -7.9%; in experiment [6] it was 35.4%.
As for `N/C=N/OC(=O)c1ccccc1`, the growth inhibition in experiment [1] is 11.5%; in experiment [2], 14.4%; in experiment [3], 11.8%; in experiment [4], 4.7%; in experiment [5] it was 0.5%; in experiment [6] it was 8.25%.
On to `COc1ccc(Nc2nc3cc(C(F)(F)F)ccc3nc2-c2ccccc2)cc1OC`, for which the growth inhibition in experiment [1] was 2.05%; in experiment [2], 2.65%; in experiment [3], -48.2%; in experiment [4] it was -4.85%; in experiment [5] it was -12.4%; in experiment [6] it was -24.4%.
As for `CCOC(=O)/C=C/C(=O)N(C)c1ccccc1`, the growth inhibition in experiment [1] was -12.2%; in experiment [2] it was -7.15%; in experiment [3], -5.3%; in experiment [4] it was -0.5%; in experiment [5], -12.7%; in experiment [6], -18.6%.
As to `CC(=O)c1c[nH]c(=O)c2cc3c(cc12)OCO3`, the growth inhibition is -42.8% in experiment [1]; -14.1% in experiment [2]; -7.85% in experiment [3]; -10.4% in experiment [4]; 12.8% in experiment [5]; -8.3% in experiment [6].
For `CCOC(=O)C1SC(=Nc2ccc(OC)c(OC)c2)N=C1C` (stereo unspecified), the growth inhibition in experiment [1] was 17.9%; in experiment [2], 4.2%; in experiment [3], 50.3%; in experiment [4] it was 4.95%; in experiment [5] it was 29.9%; in experiment [6] it was 1.4%.
Take `Nc1c(C(=O)Nc2ccc(S(N)(=O)=O)cc2)[n+]([O-])c2ccccc2[n+]1[O-]`: the growth inhibition in experiment [1] is -7.9%; in experiment [2] it was -9.8%; in experiment [3] it was 0.5%; in experiment [4], 1%; in experiment [5] it was -9.95%; in experiment [6], -6.45%.
Consider `O=C(O)COc1ccccc1Cl`, for which the growth inhibition in experiment [1] was 34.6%; in experiment [2], 13.3%; in experiment [3], 22.5%; in experiment [4], 19.8%; in experiment [5], 26.1%; in experiment [6], 11.8%.
`COc1ccc(Nc2nc(NS(=O)(=O)c3cc(C)c(Cl)cc3S)n[nH]2)cc1`: the growth inhibition in experiment [1] was 23.4%; in experiment [2] it was 27.9%; in experiment [3], 3.65%; in experiment [4], 24.9%; in experiment [5] it was 16.9%; in experiment [6], -4.9%.
With `CCCC(C)(CC)C(=O)O` (stereo unspecified), the growth inhibition in experiment [1] was 7.45%; in experiment [2], -14.8%; in experiment [3] it was 14.4%; in experiment [4], -10.3%; in experiment [5], 1.95%; in experiment [6], 34.8%.
As for `Cn1cc(C2(C)CC(C)(C)c3c2n(C)c2ccccc32)c2ccccc21` (stereo unspecified), the growth inhibition in experiment [1] is 0.3%; in experiment [2], -16.1%; in experiment [3], -12.2%; in experiment [4] it was 7.15%; in experiment [5] it was -17.9%; in experiment [6], 2.95%.
As to `CCOC(=O)NC(Nc1ccc(S(=O)(=O)Nc2ncccn2)cc1)(C(=O)OCC)C(F)(F)F` (stereo unspecified), the growth inhibition in experiment [1] is -0.55%; in experiment [2] it was -19.4%; in experiment [3], 10.9%; in experiment [4] it was 32.1%; in experiment [5] it was 16.9%; in experiment [6], 2.2%.
As to `CC(=O)Nc1ccc(NC(=O)C2CC3C=CC2C3)cc1` (stereo unspecified), the growth inhibition in experiment [1] was 7.55%; in experiment [2], -11%; in experiment [3], -33%; in experiment [4], 3.1%; in experiment [5], -10.7%; in experiment [6] it was 23.2%.
With `O=C1Oc2cc3c(c4cccc1c24)O[C@H](c1ccccc1)[C@@H](c1ccccc1)[C@@H]3c1ccc(Cl)cc1`, the growth inhibition in experiment [1] is -2.95%; in experiment [2], 11.2%; in experiment [3], -2.4%; in experiment [4], -5.15%; in experiment [5], 3.3%; in experiment [6], 9.3%.
As for `CC(=O)CC(=O)Nc1ccc(C)c(C)c1`, the growth inhibition was -4.6% in experiment [1]; 2.15% in experiment [2]; 10% in experiment [3]; 7.95% in experiment [4]; 40% in experiment [5]; 12.5% in experiment [6].
As to `O=S(=O)(Oc1ccc(-c2ccccc2)cc1Br)c1ccccc1`, the growth inhibition in experiment [1] was 13%; in experiment [2] it was -0.85%; in experiment [3] it was 5.55%; in experiment [4], 8.3%; in experiment [5], 1.8%; in experiment [6], -5.6%.
Take `Cc1ccc(-c2cc(-c3ccco3)nc(N)n2)o1`: the growth inhibition was -23.9% in experiment [1]; -9.1% in experiment [2]; 10.6% in experiment [3]; 4.3% in experiment [4]; 5.45% in experiment [5]; 1.75% in experiment [6].
For `COc1ccc(C)cc1S(=O)(=O)c1ccc(C)cc1[N+](=O)[O-]`, the growth inhibition was 6.6% in experiment [1]; -2.85% in experiment [2]; 2.15% in experiment [3]; 34.5% in experiment [4]; 23.3% in experiment [5]; -15.4% in experiment [6].
On to `O=C(Cn1c2c(c3ccccc31)CCCC2)NC1CCCCC1`, for which the growth inhibition in experiment [1] was 2.6%; in experiment [2], -28.4%; in experiment [3], 21.9%; in experiment [4], 30.3%; in experiment [5] it was 1.25%; in experiment [6], 9.7%.
`CC1=COC2(CC1)OC1CC3C4CCC5CC(O)CCC5(C)C4CCC3(C)C1C2C` (stereo unspecified): the growth inhibition was 72.5% (active) in experiment [1]; 60% in experiment [2]; 87.3% (active) in experiment [3]; 45.5% in experiment [4]; 39.5% in experiment [5]; 83% (active) in experiment [6].
